# Data: ChEMBL document CHEMBL1961873, “Compounds: GSK PKIS; Assays: Nanosyn kinase panel” (2012)
# Key:
# [1] = molecular target: Sphingosine kinase 1 (Homo sapiens) (UniProt Q9NYA1); details: at 1 µM;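 further: mean SPHK1 inhibition value reported from the GSK PKIS kinase panel screen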
# [2] = molecular target: T1, Sphingosine kinase 2 (Homo sapiens) (UniProt Q9NRA0); details: at 0.1 µM
# T1 sequence (whole entry): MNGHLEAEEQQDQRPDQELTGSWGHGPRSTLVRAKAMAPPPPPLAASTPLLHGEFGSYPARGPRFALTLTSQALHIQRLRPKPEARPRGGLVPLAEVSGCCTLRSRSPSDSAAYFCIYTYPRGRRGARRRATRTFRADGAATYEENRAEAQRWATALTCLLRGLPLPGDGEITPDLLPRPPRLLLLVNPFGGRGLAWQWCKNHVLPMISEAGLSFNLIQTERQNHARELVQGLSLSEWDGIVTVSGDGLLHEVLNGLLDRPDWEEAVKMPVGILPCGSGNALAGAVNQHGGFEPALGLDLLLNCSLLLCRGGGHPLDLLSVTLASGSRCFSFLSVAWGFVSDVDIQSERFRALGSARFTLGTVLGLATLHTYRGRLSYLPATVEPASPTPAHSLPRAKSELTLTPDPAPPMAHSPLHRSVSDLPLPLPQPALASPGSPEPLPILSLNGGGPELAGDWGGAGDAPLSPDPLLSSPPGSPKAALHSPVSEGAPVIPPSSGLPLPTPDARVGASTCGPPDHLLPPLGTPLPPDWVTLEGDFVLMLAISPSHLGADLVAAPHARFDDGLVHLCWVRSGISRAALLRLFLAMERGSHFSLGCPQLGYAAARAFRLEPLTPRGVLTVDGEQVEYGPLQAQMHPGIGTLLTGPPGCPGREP
# [3] = molecular target: T1, Sphingosine kinase 2 (Homo sapiens); details: at 1 µM
# [4] = molecular target: Casein kinase II subunit alpha (Homo sapiens) (UniProt P68400); details: at 0.1 µM
# [5] = molecular target: Casein kinase II subunit alpha (Homo sapiens) (UniProt P68400); details: at 1 µM
# [6] = molecular target: T2, Inhibitor of nuclear factor kappa-B kinase subunit alpha (Homo sapiens) (UniProt O15111); details: at 0.1 µM
# T2 sequence (whole entry): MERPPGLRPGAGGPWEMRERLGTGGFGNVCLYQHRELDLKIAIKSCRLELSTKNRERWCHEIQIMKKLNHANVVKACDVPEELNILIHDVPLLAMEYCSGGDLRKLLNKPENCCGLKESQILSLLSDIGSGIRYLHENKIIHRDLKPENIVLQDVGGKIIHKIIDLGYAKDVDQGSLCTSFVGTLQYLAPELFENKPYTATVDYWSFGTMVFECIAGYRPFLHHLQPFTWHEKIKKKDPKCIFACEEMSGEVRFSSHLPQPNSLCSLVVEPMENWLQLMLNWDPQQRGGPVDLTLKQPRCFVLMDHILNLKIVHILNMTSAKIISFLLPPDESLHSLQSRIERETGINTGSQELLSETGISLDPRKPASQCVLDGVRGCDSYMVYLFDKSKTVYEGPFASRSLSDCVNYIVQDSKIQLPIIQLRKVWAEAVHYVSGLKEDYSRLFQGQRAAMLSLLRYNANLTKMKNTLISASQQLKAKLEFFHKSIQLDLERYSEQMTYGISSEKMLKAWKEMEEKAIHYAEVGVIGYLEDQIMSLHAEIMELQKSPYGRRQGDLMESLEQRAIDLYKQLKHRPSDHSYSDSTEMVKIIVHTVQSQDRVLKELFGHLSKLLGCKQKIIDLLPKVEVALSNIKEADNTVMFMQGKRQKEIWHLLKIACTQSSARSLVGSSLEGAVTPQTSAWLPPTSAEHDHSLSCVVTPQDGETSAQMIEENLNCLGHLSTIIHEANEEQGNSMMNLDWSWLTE
# [7] = molecular target: T2, Inhibitor of nuclear factor kappa-B kinase subunit alpha (Homo sapiens); details: at 1 µM
# [8] = molecular target: T3, Inhibitor of nuclear factor kappa-B kinase subunit beta (Homo sapiens) (UniProt O14920); details: at 0.1 µM
# T3 sequence (whole entry): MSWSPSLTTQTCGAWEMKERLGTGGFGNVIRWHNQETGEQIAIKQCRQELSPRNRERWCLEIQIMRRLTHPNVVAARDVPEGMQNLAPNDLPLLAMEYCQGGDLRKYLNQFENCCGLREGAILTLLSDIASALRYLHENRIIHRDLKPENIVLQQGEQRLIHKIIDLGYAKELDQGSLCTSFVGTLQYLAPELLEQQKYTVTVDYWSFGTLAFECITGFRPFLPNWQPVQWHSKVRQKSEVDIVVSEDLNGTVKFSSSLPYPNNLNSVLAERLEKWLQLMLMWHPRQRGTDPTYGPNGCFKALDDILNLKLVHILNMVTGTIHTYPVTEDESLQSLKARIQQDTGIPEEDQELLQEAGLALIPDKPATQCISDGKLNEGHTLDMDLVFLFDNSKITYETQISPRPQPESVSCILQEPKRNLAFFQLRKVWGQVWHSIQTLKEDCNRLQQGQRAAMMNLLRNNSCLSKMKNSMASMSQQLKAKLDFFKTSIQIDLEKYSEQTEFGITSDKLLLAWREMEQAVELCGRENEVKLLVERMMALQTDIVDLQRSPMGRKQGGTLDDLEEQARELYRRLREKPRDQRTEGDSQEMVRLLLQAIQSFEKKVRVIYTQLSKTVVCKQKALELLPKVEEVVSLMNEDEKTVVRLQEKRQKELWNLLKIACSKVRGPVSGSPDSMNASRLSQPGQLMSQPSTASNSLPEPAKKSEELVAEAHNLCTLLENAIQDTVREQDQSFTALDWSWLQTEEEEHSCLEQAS
# [9] = molecular target: T3, Inhibitor of nuclear factor kappa-B kinase subunit beta (Homo sapiens); details: at 1 µM
# [10] = molecular target: T4, Inhibitor of nuclear factor kappa-B kinase subunit epsilon (Homo sapiens) (UniProt Q14164); details: at 0.1 µM
# T4 sequence (whole entry): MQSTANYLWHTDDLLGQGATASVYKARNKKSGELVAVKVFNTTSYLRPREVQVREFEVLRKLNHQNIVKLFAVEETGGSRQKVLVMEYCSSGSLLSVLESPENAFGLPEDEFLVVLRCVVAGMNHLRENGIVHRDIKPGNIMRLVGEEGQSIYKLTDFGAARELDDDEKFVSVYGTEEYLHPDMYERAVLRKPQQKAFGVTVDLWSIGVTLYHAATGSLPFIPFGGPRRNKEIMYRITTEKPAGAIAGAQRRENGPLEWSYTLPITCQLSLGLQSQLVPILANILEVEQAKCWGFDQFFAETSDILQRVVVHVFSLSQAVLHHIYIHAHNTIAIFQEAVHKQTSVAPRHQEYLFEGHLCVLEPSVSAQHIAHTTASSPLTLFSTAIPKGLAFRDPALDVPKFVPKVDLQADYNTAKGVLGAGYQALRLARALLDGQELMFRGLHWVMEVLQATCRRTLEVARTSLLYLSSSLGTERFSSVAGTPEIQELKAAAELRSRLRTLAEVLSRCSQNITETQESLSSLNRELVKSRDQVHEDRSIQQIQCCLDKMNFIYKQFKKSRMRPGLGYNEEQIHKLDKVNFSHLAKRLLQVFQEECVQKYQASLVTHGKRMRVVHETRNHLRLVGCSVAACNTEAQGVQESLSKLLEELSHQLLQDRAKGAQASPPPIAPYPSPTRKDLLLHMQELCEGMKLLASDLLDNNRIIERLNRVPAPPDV
# [11] = molecular target: T4, Inhibitor of nuclear factor kappa-B kinase subunit epsilon (Homo sapiens); details: at 1 µM
# [12] = molecular target: T5, Serine/threonine-protein kinase Nek1 (Homo sapiens) (UniProt Q96PY6); details: at 0.1 µM
# T5 sequence (whole entry): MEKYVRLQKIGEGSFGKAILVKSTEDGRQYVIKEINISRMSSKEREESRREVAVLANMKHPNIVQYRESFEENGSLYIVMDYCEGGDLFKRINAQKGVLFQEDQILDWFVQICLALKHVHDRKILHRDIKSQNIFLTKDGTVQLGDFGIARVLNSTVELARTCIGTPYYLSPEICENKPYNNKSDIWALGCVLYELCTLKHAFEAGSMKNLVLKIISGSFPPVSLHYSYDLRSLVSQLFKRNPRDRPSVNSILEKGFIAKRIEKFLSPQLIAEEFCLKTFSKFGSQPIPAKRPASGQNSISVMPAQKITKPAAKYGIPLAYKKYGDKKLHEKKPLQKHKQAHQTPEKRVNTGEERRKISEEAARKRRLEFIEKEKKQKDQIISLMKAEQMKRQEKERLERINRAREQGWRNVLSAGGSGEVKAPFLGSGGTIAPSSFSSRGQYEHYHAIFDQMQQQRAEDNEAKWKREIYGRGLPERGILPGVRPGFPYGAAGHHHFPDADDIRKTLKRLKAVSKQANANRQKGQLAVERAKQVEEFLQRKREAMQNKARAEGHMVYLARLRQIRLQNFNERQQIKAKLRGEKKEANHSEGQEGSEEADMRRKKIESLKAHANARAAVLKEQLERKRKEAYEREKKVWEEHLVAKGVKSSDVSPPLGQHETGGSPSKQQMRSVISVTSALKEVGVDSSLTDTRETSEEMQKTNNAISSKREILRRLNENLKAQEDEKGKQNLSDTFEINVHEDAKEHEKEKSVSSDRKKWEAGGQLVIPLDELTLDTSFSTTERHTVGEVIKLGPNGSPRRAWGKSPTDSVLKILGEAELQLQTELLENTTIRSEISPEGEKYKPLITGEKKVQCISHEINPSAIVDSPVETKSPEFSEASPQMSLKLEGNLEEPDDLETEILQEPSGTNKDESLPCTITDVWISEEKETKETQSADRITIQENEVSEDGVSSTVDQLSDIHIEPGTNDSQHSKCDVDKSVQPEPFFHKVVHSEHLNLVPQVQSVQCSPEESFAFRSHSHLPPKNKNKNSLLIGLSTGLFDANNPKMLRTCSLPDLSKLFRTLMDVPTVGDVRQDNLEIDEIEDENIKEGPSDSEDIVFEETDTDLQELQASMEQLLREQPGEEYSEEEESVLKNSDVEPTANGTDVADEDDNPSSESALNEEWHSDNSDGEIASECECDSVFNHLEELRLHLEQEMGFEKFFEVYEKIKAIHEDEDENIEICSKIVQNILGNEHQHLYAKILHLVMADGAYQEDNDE
# [13] = molecular target: T5, Serine/threonine-protein kinase Nek1 (Homo sapiens); details: at 1 µM
# [14] = molecular target: T6, Serine/threonine-protein kinase Nek2 (Homo sapiens) (UniProt P51955); details: at 0.1 µM
# T6 sequence (whole entry): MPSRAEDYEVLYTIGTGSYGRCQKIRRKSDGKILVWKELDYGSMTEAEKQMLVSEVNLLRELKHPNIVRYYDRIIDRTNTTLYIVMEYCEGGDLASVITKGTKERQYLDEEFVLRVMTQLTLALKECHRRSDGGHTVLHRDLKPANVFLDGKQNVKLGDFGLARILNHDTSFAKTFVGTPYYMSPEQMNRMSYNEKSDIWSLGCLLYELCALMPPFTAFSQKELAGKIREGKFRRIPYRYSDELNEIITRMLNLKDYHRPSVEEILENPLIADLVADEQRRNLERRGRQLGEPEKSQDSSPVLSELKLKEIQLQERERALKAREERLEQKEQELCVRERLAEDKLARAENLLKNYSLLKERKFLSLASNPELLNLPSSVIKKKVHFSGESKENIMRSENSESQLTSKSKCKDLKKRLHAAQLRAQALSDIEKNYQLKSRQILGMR
# [15] = molecular target: T6, Serine/threonine-protein kinase Nek2 (Homo sapiens); details: at 1 µM
# [16] = molecular target: Serine/threonine-protein kinase Nek6 (Homo sapiens) (UniProt Q9HC98); details: at 0.1 µM
# [17] = molecular target: Serine/threonine-protein kinase Nek6 (Homo sapiens) (UniProt Q9HC98); details: at 1 µM
# [18] = molecular target: Serine/threonine-protein kinase Nek7 (Homo sapiens) (UniProt Q8TDX7); details: at 0.1 µM
# [19] = molecular target: Serine/threonine-protein kinase Nek7 (Homo sapiens) (UniProt Q8TDX7); details: at 1 µM
# [20] = molecular target: T7, Serine/threonine-protein kinase Nek9 (Homo sapiens) (UniProt Q8TD19); details: at 0.1 µM;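 further: reported value is the mean percent inhibition of NEK9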
# T7 sequence (whole entry): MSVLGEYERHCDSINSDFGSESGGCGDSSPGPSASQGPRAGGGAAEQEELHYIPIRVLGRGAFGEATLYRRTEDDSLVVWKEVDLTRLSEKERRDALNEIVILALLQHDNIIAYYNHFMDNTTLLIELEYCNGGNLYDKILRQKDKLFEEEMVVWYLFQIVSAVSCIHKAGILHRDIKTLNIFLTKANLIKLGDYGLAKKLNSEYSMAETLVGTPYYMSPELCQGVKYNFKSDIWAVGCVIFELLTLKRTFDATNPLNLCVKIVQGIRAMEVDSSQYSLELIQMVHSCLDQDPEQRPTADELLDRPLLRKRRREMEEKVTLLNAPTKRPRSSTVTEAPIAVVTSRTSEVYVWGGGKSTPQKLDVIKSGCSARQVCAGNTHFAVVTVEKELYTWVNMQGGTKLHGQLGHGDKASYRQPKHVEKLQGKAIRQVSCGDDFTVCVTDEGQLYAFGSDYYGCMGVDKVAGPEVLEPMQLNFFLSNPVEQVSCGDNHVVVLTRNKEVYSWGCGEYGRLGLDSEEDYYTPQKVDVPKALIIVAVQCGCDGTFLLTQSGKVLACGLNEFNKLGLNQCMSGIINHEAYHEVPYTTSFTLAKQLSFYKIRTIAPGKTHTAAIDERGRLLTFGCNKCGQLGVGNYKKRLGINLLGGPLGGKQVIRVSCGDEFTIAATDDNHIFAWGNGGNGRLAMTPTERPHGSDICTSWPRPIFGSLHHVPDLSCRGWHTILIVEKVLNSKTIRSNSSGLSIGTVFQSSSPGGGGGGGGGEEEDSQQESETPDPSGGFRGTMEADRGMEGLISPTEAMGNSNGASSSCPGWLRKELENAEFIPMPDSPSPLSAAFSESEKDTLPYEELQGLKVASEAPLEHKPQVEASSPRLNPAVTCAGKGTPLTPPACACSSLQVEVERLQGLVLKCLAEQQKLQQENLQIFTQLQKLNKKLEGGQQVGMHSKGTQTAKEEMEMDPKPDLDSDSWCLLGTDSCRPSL
# Serine/threonine-protein kinase Nek7 (Homo sapiens), sequence (Q8TDX7 whole entry, looked up): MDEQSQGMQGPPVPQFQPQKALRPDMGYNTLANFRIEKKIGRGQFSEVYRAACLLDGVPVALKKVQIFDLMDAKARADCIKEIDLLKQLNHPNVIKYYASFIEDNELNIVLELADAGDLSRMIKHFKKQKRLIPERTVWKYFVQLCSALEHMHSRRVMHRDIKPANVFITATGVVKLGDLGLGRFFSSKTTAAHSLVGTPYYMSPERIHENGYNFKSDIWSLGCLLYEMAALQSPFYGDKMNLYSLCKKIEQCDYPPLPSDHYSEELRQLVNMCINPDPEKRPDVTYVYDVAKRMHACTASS
# Casein kinase II subunit alpha (Homo sapiens), sequence (P68400 whole entry, looked up): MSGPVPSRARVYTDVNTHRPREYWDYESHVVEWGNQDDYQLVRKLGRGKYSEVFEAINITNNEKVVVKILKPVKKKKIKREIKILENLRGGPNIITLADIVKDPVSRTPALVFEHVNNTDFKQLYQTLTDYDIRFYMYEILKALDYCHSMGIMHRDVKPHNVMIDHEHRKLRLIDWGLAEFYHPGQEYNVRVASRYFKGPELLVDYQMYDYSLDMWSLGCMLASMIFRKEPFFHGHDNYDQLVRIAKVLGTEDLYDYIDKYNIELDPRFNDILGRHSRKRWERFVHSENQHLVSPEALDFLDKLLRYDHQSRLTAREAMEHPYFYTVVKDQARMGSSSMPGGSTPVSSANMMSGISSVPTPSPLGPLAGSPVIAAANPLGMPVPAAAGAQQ
# Serine/threonine-protein kinase Nek6 (Homo sapiens), sequence (Q9HC98 whole entry): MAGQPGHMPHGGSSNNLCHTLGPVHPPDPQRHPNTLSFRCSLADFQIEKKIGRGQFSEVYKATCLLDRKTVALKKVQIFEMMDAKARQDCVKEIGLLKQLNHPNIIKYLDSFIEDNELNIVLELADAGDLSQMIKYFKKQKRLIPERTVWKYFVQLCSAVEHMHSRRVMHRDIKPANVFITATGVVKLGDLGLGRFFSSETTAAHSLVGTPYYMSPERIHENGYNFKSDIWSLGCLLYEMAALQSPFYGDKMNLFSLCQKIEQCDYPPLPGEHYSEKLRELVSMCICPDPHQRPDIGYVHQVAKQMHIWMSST
# Sphingosine kinase 1 (Homo sapiens), sequence (Q9NYA1 whole entry): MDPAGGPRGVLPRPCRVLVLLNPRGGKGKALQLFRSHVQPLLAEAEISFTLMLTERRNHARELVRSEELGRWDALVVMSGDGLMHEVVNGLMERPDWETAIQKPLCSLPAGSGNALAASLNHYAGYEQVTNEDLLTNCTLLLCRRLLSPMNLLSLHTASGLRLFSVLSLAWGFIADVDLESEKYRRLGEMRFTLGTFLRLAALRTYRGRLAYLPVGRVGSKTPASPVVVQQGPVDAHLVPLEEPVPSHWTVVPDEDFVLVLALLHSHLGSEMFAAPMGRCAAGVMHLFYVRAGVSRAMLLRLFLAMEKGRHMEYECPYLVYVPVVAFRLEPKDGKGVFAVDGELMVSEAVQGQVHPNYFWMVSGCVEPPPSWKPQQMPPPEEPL
smiles,measurement,setting,value
CC1=C(C(=O)Nc2ccc3[nH]ncc3c2)C(c2ccc(Cl)c(Cl)c2)CC(=O)N1 (stereo not given),inhibition,[1],-3.67%
same,inhibition,[2],-0.3%
same,inhibition,[3],-1.45%
same,inhibition,[4],2.1%
same,inhibition,[5],3.35%
same,inhibition,[6],5.09%
same,inhibition,[7],2.52%
same,inhibition,[8],3.16%
same,inhibition,[9],0.15%
same,inhibition,[10],0.83%
same,inhibition,[11],-0.94%
same,inhibition,[12],0.09%
same,inhibition,[13],-0.51%
same,inhibition,[14],1.92%
same,inhibition,[15],1.44%
same,inhibition,[16],-0.99%
same,inhibition,[17],-2.51%
same,inhibition,[18],2.34%
same,inhibition,[19],3.79%
same,inhibition,[20],7.85%
